Htt clearance: mutant huntingtin protein clearance; HeLa Exon1htt(103Q)mCFP, aggregate imaging; zero = plate's median compound well; inhibition, % at 1.5 µM; actives 0.42% (n = 47,000); AID 853;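 active means inhibition of aggregate fluorescence above about 70%, also judged a hit by eye on the cell image, limit read from the data, passing the limit was not always enough; inconclusive means no rule stated for this call; inactive means not judged a hit on image review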;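 further: cells exposed to compound for three days before fixation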
Cdc25B block: inhibitors of human Cdc25B phosphatase. recombinant Cdc25B, OMFP fluorescence Ex485/Em525. P30305. inhibition, %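 (compounds tested at 10 µM final in the well)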. AID 368. actives 0.1% (n = 65,000); in the data active means inhibition above about 50%
Target sequence (P30305 whole entry, looked up): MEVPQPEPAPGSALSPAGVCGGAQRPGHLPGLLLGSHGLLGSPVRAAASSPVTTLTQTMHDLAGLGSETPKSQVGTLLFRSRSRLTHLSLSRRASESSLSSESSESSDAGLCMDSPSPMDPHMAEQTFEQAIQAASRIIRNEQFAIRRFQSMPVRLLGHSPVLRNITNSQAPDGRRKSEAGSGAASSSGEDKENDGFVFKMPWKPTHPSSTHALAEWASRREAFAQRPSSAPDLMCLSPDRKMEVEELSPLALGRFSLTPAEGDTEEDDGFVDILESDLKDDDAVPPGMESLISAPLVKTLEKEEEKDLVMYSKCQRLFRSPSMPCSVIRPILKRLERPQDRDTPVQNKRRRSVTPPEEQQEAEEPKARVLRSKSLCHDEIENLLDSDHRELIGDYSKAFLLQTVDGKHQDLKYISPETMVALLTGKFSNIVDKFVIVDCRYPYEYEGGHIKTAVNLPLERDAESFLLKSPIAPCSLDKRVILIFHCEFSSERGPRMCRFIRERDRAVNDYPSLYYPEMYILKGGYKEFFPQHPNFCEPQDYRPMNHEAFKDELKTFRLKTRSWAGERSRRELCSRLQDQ
Jurkat tox 60K: cytotoxic compounds reducing Jurkat cell viability. inhibition, % at 4 µM. AID 463. actives 1.2% (n = 56,000). Jurkat E6.1 viability, ATP luminescence, 48 h;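 active means inhibition above the mean inhibition of all tested compounds plus 3 SD, cut at about 28% in these data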
MKP-1 inh: human dual specificity phosphatase 1 inhibition. actives 0.15% (n = 65,000). recombinant MKP-1, OMFP hydrolysis fluorescence. AID 374. P28562. inhibition, %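 (compounds tested at a single concentration somewhere between 10 and 100 µM)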;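 active means inhibition above about 50%, limit read from the data; inconclusive means inhibition over screen mean plus 3 SD, below that limit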;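 further: 0% = DMSO max control wells and 100% = wells with enzyme stopped by NaOH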
SK-BR-3 tox 24h: SK-BR-3 proliferation inhibitors | SK-BR-3 viability, CellTiter-Glo ATP luminescence, 24 h; active compounds read low | viability, % at 10 µM | actives 0.47% (n = 41,000) | AID 847;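 active means viability at or below the median of all test compounds minus 3 SD, in both replicates if run twice, cut at about 45% in these data; inconclusive means duplicate replicates that disagree with each other; inactive means viability above that cutoff in every replicate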;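 further: 100% = median untreated cell wells and 0% = median positive control drug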
Numbers without * were called inactive; i = inactive; ? = inconclusive; / = no result shown. The list is not random: actives were taken first. Their share in the collection is about 1.6%.

SMILES | Htt clearance | Cdc25B block | Jurkat tox 60K | MKP-1 inh | SK-BR-3 tox 24h
O=C(Nc1ccc(N2C(=O)C3C4C=CC(C4)C3C2=O)cc1)Nc1cccnc1 (stereo not drawn) | / | -16.3 | -3.0 | -5.2 | 87.5
N#CC(C#N)=c1ccc2c(c1)NC1(CCCCC1)N=2 | -45.6 | -15.3 | 42.4* | 24.9 | 51.8
CCCC(=O)NC(c1ccco1)c1cc(Cl)c2cccnc2c1O (stereo not drawn) | -40.8 | -7.9 | 28.6 | 2.0 | /
CCn1c(-c2ccc(N(C)C)cc2)nc2ccccc21 | 31.4 | -1.5 | 49.5* | -25.4 | 71.7
CCOC(=O)Cc1cn2c(=O)cc(CSCC(=O)Nc3ccc(C)c(C)c3)nc2s1 | / | 5.3 | -5.9 | -6.9 | /
COc1ccc(N2CCn3c2nc2c3c(=O)n(CCc3ccccc3)c(=O)n2C)c(OC)c1 | 24.4 | 1.0 | 4.9 | 12.4 | 76.7
c1ccc(-c2cccc(-c3ccccn3)n2)nc1 | -410.5 | 14.4 | 87.1* | 22.6 | 75.3
Oc1c(C(Nc2nc3ccccc3s2)c2ccco2)ccc2cccnc12 (stereo not drawn) | / | 2.2 | 62.1* | -0.5 | /
CN1C=CC2=C(C#N)C(N)C(C#N)(C#N)[C@H](c3ccccc3)[C@H]2C1 (stereo partly drawn) | 24.8 | / | / | / | /
COc1ccc(-c2nnc(SCC(=O)N3CCCCC3)o2)cc1OC | / | -0.2 | -0.3 | -8.6 | /
C=CCn1c(SCc2c(C)noc2C)nc2cc(C(=O)O)ccc2c1=O | -74.8 | -9.4 | 69.2* | -4.9 | /
COc1ccc(F)cc1S(=O)(=O)Nc1ccc(C)cc1 | -27.4 | -9.2 | -3.7 | 5.7 | 81.4
O=C1NCCCc2c1oc1ccc(O)cc21 | -43.6 | 50.4* | 1.0 | -2.6 | 91.6
CCn1ncc(C2=NOC(C(=O)NCc3ccc(Cl)cc3)C2)c1C (stereo not drawn) | / | -4.9 | 92.0* | -1.7 | /
O=C(COc1ccccc1)NC(Cc1c[nH]c2ccccc12)C(=O)O (stereo not drawn) | 70.6* | -3.6 | -10.0 | 13.7 | /
CC1(C)CC(=O)C2=C(C1)OC1=C(C(=O)CC(C)(C)C1)C2c1ccc(O)cc1O | -3.6 | -0.8 | 95.8* | 41.2 | /
Cn1c(=O)c2c(nc(NCCO)n2CCc2ccccc2)n(C)c1=O | / | -6.6 | 32.1* | -18.0 | 88.7
Cn1c(=O)c2c(ncn2CCO)n(C)c1=O | / | -12.3 | / | -12.2 | 92.9
Cn1c(=O)n(C)c2cc(NS(=O)(=O)c3ccc4c(c3)CCCC4)ccc21 | 1.7 | 2.9 | 39.3* | 19.8 | 94.3
CCn1c(-c2ccc(N)cc2)nc2ccccc21 | 2.9 | -3.1 | -16.6 | 11.7 | /
CCCOc1ccc2ccccc2c1/C=N/n1c(C)nnc1-n1nc(C)cc1C | / | -6.4 | 81.5* | 5.3 | 94.8
C/C(Sc1nnc(Cc2ccccc2)o1)=C(/O)c1ccccc1 | 13.9 | -5.6 | -2.8 | 24.8 | /
O=C(c1cccn2c(=O)c3ccc(Cl)cc3nc12)N1CCN(Cc2ccc3c(c2)OCO3)CC1 | / | -6.0 | / | 64.1* | /
Cc1cc2oc3c(c(=O)c2cc1C)C(c1cccc(Br)c1)N(Cc1ccco1)C3=O (stereo not drawn) | -157.1 | 4.8 | 6.0 | 16.4 | 41.7*
O=C(NCc1cccc(F)c1)c1noc2c1CCCC2 | / | -12.8 | 59.8* | -0.1 | /
SMILES | Htt clearance | Cdc25B block | Jurkat tox 60K | MKP-1 inh | SK-BR-3 tox 24h
COc1ccc(-c2nnc(NC(=O)c3ccccc3C)o2)cc1 | / | -8.4 | 42.8* | 15.7 | /
O=C1CC(NCc2ccccc2F)C(=O)N1c1ccccc1 (stereo not drawn) | / | -10.9 | -9.5 | -16.8 | 39.2*
COc1ccc(C(=O)N(Cc2ccco2)C(C(=O)NC2CCCC2)c2ccc(O)cc2)cc1OC (stereo not drawn) | / | -0.1 | -4.8 | -9.2 | 87.1
COc1ccc(CN(C(=O)c2cnccn2)C(C(=O)NC(C)(C)C)c2cc(OC)c(OC)c(OC)c2)cc1 (stereo not drawn) | 70.4* | / | / | / | /
O=C(O)c1ccc(CSCc2c(F)cccc2Cl)o1 | -32.3 | -1.6 | / | 7.1 | /
COc1cc2nc(CN3CCN(c4ncc(C(F)(F)F)cc4Cl)CC3)[nH]c(=O)c2cc1OC | / | -0.9 | -5.0 | 27.4 | /
COC(=O)Nc1ccc(S(=O)(=O)N2c3ccccc3CCC2C)cc1 (stereo not drawn) | / | -1.4 | 92.3* | 23.7 | /
O=C(CSc1nnc(CNc2ccc(F)cc2)o1)N1c2ccccc2Sc2ccccc21 | -24.7 | / | / | / | /
COc1ccccc1-c1cc(C(F)(F)F)nc(S(=O)(=O)CCCC(=O)N2CCCCC2C)n1 (stereo not drawn) | -75.3 | -10.2 | 58.1* | 15.6 | 37.7*
Cc1ccc(-n2ncc3c(=O)[nH]c(SC(C)C)nc32)cc1 | / | -1.1 | 4.2 | 3.4 | /
CCSc1nc(-c2cccs2)nc2c1c(=O)n(C)c(=O)n2C | / | -3.3 | -4.4 | -9.3 | /
CCCCOCCCn1c(-c2ccco2)nc2nc3ccccc3nc21 | 42.2 | 0.8 | -3.0 | 40.5 | 61.6
O=C(Nc1nnc(C2CC2)o1)c1ccc(S(=O)(=O)N2CCCc3ccccc32)cc1 | / | 2.0 | 101.6* | 13.9 | /
Cc1cc(-n2c(C)cc(C(=O)CSc3ccc4c(c3)OCCO4)c2C)no1 | / | -25.5 | 1.3 | 0.7 | /
COc1cc(SC)ccc1C(=O)Nc1ccc(S(=O)(=O)N2CCCC2)cc1 | / | -4.6 | -1.0 | -2.2 | /
CCc1nnc(NC(=O)c2ccc(S(=O)(=O)N(CC)Cc3ccccc3)cc2)o1 | / | -7.6 | 97.7* | -6.5 | 53.5
CCOC(=O)C1=C(N)OC2=C(C(=O)CC(C)(C)C2)C1c1ccco1 (stereo not drawn) | ? | -10.2 | -10.2 | -25.3 | 91.0
OCCNc1nc(SCc2ccccc2)nc2sc3c(c12)CCC3 | -36.6 | / | / | / | /
O=C(CN1CCN(c2ncccn2)CC1)N1CCCc2c1c(=O)oc1ccc(O)cc21 | 21.3 | / | / | / | /
CC1(C2(O)CC(c3ccccc3)ON2)CCCCC1 (stereo not drawn) | / | -13.3 | / | -11.6 | 91.9
COc1cccc(N2CCN(c3ncnc4c3[nH]c3ccc(F)cc34)CC2C)c1 (stereo not drawn) | / | 24.2 | / | -1.5 | 5.7*
O=C(NCCSc1c[nH]c2ccccc12)c1ccc(Br)o1 | 5.2 | -2.5 | 37.8* | 5.1 | /
c1ccc(CNc2ncnc3c2cnn3-c2ccccc2)cc1 | / | 6.9 | 85.1* | -16.8 | 115.0
Cc1ccc(C)c(-n2nnnc2SCC(=O)c2ccc3c(c2)NC(=O)CO3)c1 | -20.6 | -6.1 | 2.1 | 52.3* | /
COc1ccc(C(NC(C)=O)c2ccc3cccnc3c2O)c(OC)c1 (stereo not drawn) | / | 1.4 | 85.7* | 3.6 | /
SMILES | Htt clearance | Cdc25B block | Jurkat tox 60K | MKP-1 inh | SK-BR-3 tox 24h
C=CCn1c(Cc2csc(N)n2)nnc1SCC(=O)Nc1ccccc1C(F)(F)F | 8.4 | / | / | / | /
O=C1NC2(CCCC2)N=C1c1ccc(Cl)cc1 | 24.0 | -10.0 | 6.7 | 0.9 | /
COc1ccc2cc(C#N)c(N3CCN(Cc4nnnn4CCC(C)C)CC3)nc2c1 | 13.3 | 8.2 | -3.6 | 21.9 | 134.1
COc1ccc(N(CC(=O)Nc2cc(Cl)ccc2OC)S(=O)(=O)c2c(C)noc2C)cc1 | 17.7 | -4.1 | 88.3* | 1.3 | 93.9
CC(C)C(=O)NCCSc1c[nH]c2ccccc12 | 28.9 | / | / | / | /
Cc1cccc(-n2ncc3c(NCc4ccccc4)ncnc32)c1 | / | -3.6 | 82.7* | -0.8 | /
COc1cc(OC)cc(-n2nc(C(=O)NCCCN3CCOCC3)c3ccccc3c2=O)c1 | / | 75.7* | -5.9 | -2.9 | /

Screens (PubChem BioAssay)
